This note sets out measurements from PubChem BioAssay (Tox21).

The structures appear in SMILES notation. Values joined by “and” are separate entries in the source; they are usually repeats but may differ in a detail not shown here. Identical values can stand only once. Results filed as inconclusive are left out. A call without a number means that no potency is given here. The source holds several records for some structures; these can differ, active in one and inactive in another. Active and inactive are the calls of the source. Calls come from the whole dose curve; as a rule, active = well fitted cell-killing curve with a large enough effect in the repeat runs; inconclusive = weak or mixed curves; inactive = no such curve, though single readings can be large or run the other way.
Potency is the fitted concentration of half-maximal effect.

This experiment is described as follows: qHTS assay to identify small molecule agonists of the peroxisome proliferator-activated receptor delta (PPARd) signaling pathway - cell viability counter screen (AID 743211). Note: nearly all actives have a fitted effect of over 55% in size. To be noted: PPARd-bla HEK293H viability, CellTiter-Glo luminescence, 17 h; series mostly up to 62.6 µM. The source says: U.S. Tox21 Program National Center for Advancing Translational Sciences [NCATS] NIH Chemical Genomics Center [NCGC] U.S. Environmental Protection Agency [EPA] National Institutes of Environmental Health Sciences [NIEHS] National Toxicology Program [NTP] U.S. Food and Drug Administration [FDA] Tox21 Assay Overview: The peroxisome proliferator-activated receptors (PPARs) are lipid-activated transcription factors of the nuclear receptor superfamily with three distinct subtypes namely PPAR alpha, PPAR delta (PPARd) and PPAR gamma. All these subtypes heterodimerizes with Retinoid X receptor (RXR) and have different physiological functions. […] To identify the compounds that activate PPAR-delta signaling, GeneBLAzer PPAR delta UAS-bla HEK293H cell line (Invitrogen, Carlsbad, CA, USA) containing a beta-lactamase reporter gene under the control of an Upstream Activator Sequence (UAS) was used to screen the Tox21 compound library. The cytotoxicity of the Tox21 compound library against the PPARd-bla cell line was tested in parallel by measuring the cell viability using CellTiter-Glo assay (Promega, Madison, WI) in the same wells.
Tox21 Assay Protocol Summary: PPARd-bla cells were dispensed at 3000 cells/6uL/well in 1536-well black wall/clear bottom plates using a Multidrop Combi (Thermo Fisher Scientific, Waltham, MA) dispenser. After the assay plates were incubated at 37 C and 5% CO2 for 5 h, 23 nL of compounds dissolved in DMSO, positive controls or DMSO only was transferred to the assay plate by a Pintool station (Kalypsys, San Diego, CA). The assay plates were incubated at 37C for 17 h. After 1 uL of LiveBLAzerTM B/G FRET substrate was added using a Bioraptr Flying Reagent Dispenser (FRD) workstation (Beckman Coulter, Indianapolis, IN, USA), the plates were incubated at room temperature for 2 h, and fluorescence intensity was measured by an Envision plate reader (PerkinElmer, Shelton, CT). For cell viability readout that measures cytotoxicity, 3 ul/well of CellTiter-Glo reagent was added into the assay plates using a Bioraptr FRD. After 30 min incubation at room temperature, the luminescence intensity in the plates was measured using a ViewLux plate reader (PerkinElmer).
(qHTS replaces the single test concentration by a dilution series.)
`CCCCCCCCCCCCOCC1CO1` (stereo not given): the Potency entry was “inactive”.

As for `C=CC(=O)OCCCCCCCC(C)C`, the Potency result was “inactive”.

For the compound `Nc1nc2ncc(CNc3ccc(C(=O)N[C@@H](CCC(=O)O)C(=O)O)cc3)nc2c(=O)[nH]1`, the Potency entry is “inactive”.

Turning to `CC1COc2ccccc2N1C(=O)C(Cl)Cl` (stereo not given), the Potency result is “inactive”.

As to `O=S(=O)(Oc1ccc(Cl)cc1Cl)c1ccccc1`, the Potency result is “inactive”.

On to `NC(=O)NNc1ccccc1`, for which the Potency entry is “inactive”.

As to `CCCCC(CC)COC(C)=O` (stereo not given), the Potency result is “inactive”.

In the case of `NCc1cccc(CN)c1`, the Potency entry was “inactive”.

`C=C(C)C(=O)OCCCCCC`: the Potency entry is “inactive”.

As for `CCCCOCCOCCOC(=O)CCCCC(=O)OCCOCCOCCCC`, the Potency result is “inactive”.

On to `CC(C)(C)C1CCC(O)CC1` (stereo not given), for which the Potency result was “inactive”.

For the compound `CCCCCCCCCC(=O)O`, the Potency entry is “inactive”.

Consider `ClC1=C(Cl)C(Cl)(Cl)C(Cl)=C1Cl`, for which the Potency result was “inactive”.

As for `CC(=O)[C@@]1(O)CC[C@H]2[C@@H]3CCC4=CC(=O)CC[C@]4(C)[C@H]3CC[C@@]21C`, the Potency result was “inactive”.

In the case of `CCCCCCCCCCCCN`, the Potency result was “inactive and 19.5 µM (active)”.

Turning to `CNC[C@H](O)[C@@H](O)[C@H](O)[C@H](O)CO`, the Potency entry was “inactive”.

Take `CCCCCCC(C)(C)S`: the Potency result was “inactive”.

`O=[N+]([O-])C(CO)(CO)CO`: the Potency result was “inactive”.

On to `OC[C@@H](O)[C@H](O)[C@H](O)[C@@H](O)CO`, for which the Potency entry was “inactive”.

As to `CN(CCOc1ccc(CC2SC(=O)NC2=O)cc1)c1ccccn1` (stereo not given), the Potency entry was “inactive”.

As to `Cc1cc(O)cc(C)c1Cl`, the Potency result was “inactive”.

In the case of `CCOC(=O)[C@H](CCc1ccccc1)N[C@@H](C)C(=O)N1Cc2ccccc2C[C@H]1C(=O)O`, the Potency result was “inactive”.

In the case of `CCCCCCCCC`, the Potency entry was “inactive”.

For the compound `CC(C)(N=C=O)c1cccc(C(C)(C)N=C=O)c1`, the Potency entry is “inactive”.

Regarding `OCCOCCOCCOCCO`, the Potency entry was “inactive”.

As for `O=S(=O)(O)CCS`, the Potency result is “inactive”.

As to `CS(=O)(=O)Nc1ccc([N+](=O)[O-])cc1Oc1ccccc1`, the Potency entry was “inactive”.

Regarding `NCCc1ccc(O)c(O)c1`, the Potency entry was “inactive”.

With `C[C@@H](O)[C@H]1C(=O)N2C(C(=O)O)=C(S[C@@H]3CN[C@H](C(=O)N(C)C)C3)[C@H](C)[C@H]12`, the Potency entry was “inactive”.

With `CC(=O)CCc1ccccc1`, the Potency entry is “inactive”.

For the compound `Cc1ccc(N)c(S(=O)(=O)O)c1`, the Potency entry is “inactive”.

On to `CCOC(=O)/C=C\C(=O)OCC`, for which the Potency result is “inactive”.

For `CC[Si](OC(C)=O)(OC(C)=O)OC(C)=O`, the Potency result is “inactive”.

`CCCCCCOC(C)=O`: the Potency entry is “inactive”.

On to `COC(=O)c1ccccc1O`, for which the Potency result was “inactive”.

As for `C[C@@H]1O[C@@H](OC[C@H]2O[C@@H](Oc3c(-c4ccc(O)c(O)c4)oc4cc(O)cc(O)c4c3=O)[C@H](O)[C@@H](O)[C@@H]2O)[C@H](O)[C@H](O)[C@H]1O`, the Potency result was “inactive”.

As for `C=C(C#N)C(=O)OCC`, the Potency result was “inactive”.

Consider `CC1(C)O[C@@H]2C[C@H]3[C@@H]4C[C@H](F)C5=CC(=O)CC[C@]5(C)[C@H]4[C@@H](O)C[C@]3(C)[C@]2(C(=O)CO)O1`, for which the Potency entry is “inactive”.

In the case of `Oc1ccc2ccccc2c1N=Nc1ccccc1`, the Potency result was “inactive”.

Turning to `Clc1cc(Cl)c(Cl)cc1Cl`, the Potency result is “inactive”.
